# Measured values reported in PubChem BioAssay (NCI).
# About 83,000 compounds went through this panel and 20% of them were active in at least one assay; those are over-represented in the sample as a whole.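 Method: cells in 96-well plates; compound added at one concentration; 48 h incubation; percent growth measured; values under 10 scored active.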 Values without a mark were called inactive. The source made the active and inactive calls.
# What was measured:
# Assay in all cases: NCI-60 one-dose screen, 48 h (100 = growth as untreated, 0 = no growth, -100 = all killed)
# Conditions in all cases: 10 µM unless noted
# SK-MEL-2 melanoma = test system: SK-MEL-2 melanoma
# EKVX NSCLC = test system: EKVX NSCLC
# SN12C renal = test system: SN12C renal
# UO-31 renal = test system: UO-31 renal
# TK-10 renal = test system: TK-10 renal
# ACHN renal = test system: ACHN renal
# CAKI-1 renal = test system: CAKI-1 renal
# A498 renal = test system: A498 renal
# CCRF-CEM leukemia = test system: CCRF-CEM leukemia
# MOLT-4 leukemia = test system: MOLT-4 leukemia
Compound,growth (SK-MEL-2 melanoma) [%],growth (EKVX NSCLC),growth (SN12C renal),growth (UO-31 renal),growth (TK-10 renal),growth (ACHN renal),growth (CAKI-1 renal),growth (A498 renal),growth (CCRF-CEM leukemia),growth (MOLT-4 leukemia)
CC[N+](CC)(CCCC(C)[N+]1(Cc2ccccc2)C(C)=CC=C1C)Cc1ccccc1 (stereo not given),102,78.1%,85.1%,91.2%,93.8%,100%,101%,87.5%,74.1%,84%
c1cnc2nc3c(cc2c1)oc1ccccc13,101,102%,94.8%,68.3%,107%,93.3%,80%,69.3%,90.9%,92.8%
Fc1ccc(C2CC(c3cccc(Nc4ccncc4)c3)=NN2c2cc(Cl)cc(Cl)c2)cc1 (stereo not given),105,80%,72%,47.6%,74.8%,43.3%,31.1%,94.5%,0.277% (active),1.57% (active)
Cc1c([N+](=O)[O-])cc(C(C)(C)C)cc1[N+](=O)[O-],71.5,98.6%,99.7%,98.7%,102%,104%,98%,93.8%,106%,95.9%
COc1ccc(-c2nc(SC(C)C)nc(NNC(N)=O)c2C#N)cc1,92.9,99.2%,83.9%,68.2%,97.1%,90.1%,72.2%,90.2%,88.3%,78.6%
CC(N)C(=O)NNc1n[nH]c(=S)n1N (stereo not given),105,93.9%,102%,83%,108%,108%,93.9%,94.8%,102%,107%
COc1ccc(C(=O)c2cc3c(N)c(C(=O)Nc4ccc(Br)cc4)sc3nc2C)cc1,74.4,83.1%,84.4%,72.3%,98.8%,65.5%,62.5%,83.9%,88.5%,91.2%
CC(=O)Nc1ccc(S(=O)(=O)NC2CCCCC2)cc1,108,95.2%,91%,85.2%,90.2%,91.7%,98.5%,64.3%,96.3%,101%
O=c1[nH]nc(-c2ccc(Br)cc2)cc1Cc1ccc(O)cc1,107,51.7%,90.5%,77.3%,139%,105%,98.1%,103%,-9.56% (active),17.9%
COc1ccc(C2CC(c3cccc(Nc4ccncc4)c3)=NN2c2ccccc2)cc1 (stereo not given),71.7,87.2%,80.6%,64.3%,68.7%,69.2%,51.5%,78%,30.7%,10.7%
COc1cc2nnn3c4ncccc4c(N=O)c3c2cc1OC,101,106%,81.4%,-6.2% (active),98.8%,-2.46% (active),74.9%,174%,-13.4% (active),-14.9% (active)
CN1C2CCC1CN(c1cnc(C(=O)Nc3cc(F)cc4cccnc34)cn1)C2,109,45.9%,51.4%,28.3%,77.2%,24.4%,46.6%,74.9%,28.3%,21.1%
O=C(N/N=C/c1ccc(F)cc1)c1ccccc1Nc1cccc(C(F)(F)F)c1,114,102%,102%,94.1%,130%,102%,112%,70.8%,6.32% (active),7.44% (active)
NC(=O)C1(N2CCCCC2)CCN(CCCC(=O)c2ccc(F)cc2)CC1,13.9,59.2%,43.3%,88.9%,88.2%,90.9%,91.7%,32.8%,0.142% (active),26.8%
CNC(=O)c1c(NC(=O)c2ccc(C(C)C)cc2)sc2c(CN(C)C)c(O)ccc12,90.2,90.2%,99.4%,64.5%,86.8%,66.6%,85.1%,58.9%,56.7%,72.4%
COc1cc2nc(-c3ccc(-c4nn[nH]n4)cc3)[nH]c(=O)c2cc1OC,122,108%,140%,86.3%,246%,111%,-1.66% (active),147%,114%,95.5%
C[C@]12C[C@H]1CC[C@]1(C)[C@@H]2CC[C@@]23C[C@H](CC[C@H]21)[C@@](O)(CO)C3,104,74.8%,92%,84%,100%,107%,85.9%,92.9%,86.4%,96%
CC(C)(C)CC(C)(C)Nc1c(-c2ccc(C(F)(F)F)cc2)nc2cnccn12,91,79.4%,86.1%,64.1%,102%,87%,75.4%,83.8%,85.8%,68.5%
COc1ccccc1/C=C1\COc2ccc(-c3ccccc3)cc2C1=O,44.7,94%,54%,49.3%,52%,60.8%,86.4%,42.8%,-25.3% (active),-18% (active)
COc1ccc(/C=C/c2n[nH]c3ccc(N4CCOC4=O)cc23)cc1,11.7,8.71% (active),24%,-45.7% (active),-9.71% (active),6.86% (active),4.59% (active),-19.6% (active),-17% (active),4.38% (active)
O=C1Nc2c(ccc(Cl)c2Cl)/C1=C/c1ccc([N+](=O)[O-])cc1,99.1,84.3%,126%,79.7%,103%,87.8%,59.6%,99.4%,2.94% (active),96.3%
CCCCCCCCCCN=C(N)N=C(N)N,75.8,38.8%,9.21% (active),43.1%,40.8%,40.1%,43.4%,54.9%,35.7%,30.8%
NC(=O)c1ncn(C2OC(CO)C(O)C2O)n1 (stereo not given),40.7,90.2%,82.4%,83.7%,109%,90.5%,99.2%,89.1%,67.1%,52.7%
Cc1ccccc1C(c1ccccc1)c1ccccc1C,101,96.3%,96.8%,79.2%,100%,94.2%,87.6%,83.6%,83.3%,93.5%
O=S(=O)(NCCNc1nccc(-c2c(-c3ccc(F)c(O)c3)nc3occn23)n1)c1ccccc1,17,81.6%,48.8%,35.2%,121%,33.9%,44.1%,103%,38.5%,47.8%
CC1(C)[C@H](O)CC[C@]2(C)[C@@H]1CC[C@@]13C[C@@H](CC[C@H]12)[C@@](O)(CO)C3,106,104%,103%,93.6%,108%,106%,97.8%,96.9%,106%,108%
